Out of some 63,000 compounds screened, about 1,100 (1.7%) were called active. Cut-off read from the data, not from the text of the source: active = cytotoxicity above about 50%; inactive = the rest. Only a selection was taken, and actives are over-represented in it overall. Measured potencies and affinities stand elsewhere.

This experiment can be described thus: HPDE-C7 pancreatic duct cell viability loss – fluorescence, HTS (AID 430).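 Note: cells exposed to compound for 48 hours before viability readout; 0% = vehicle and 100% = reference cytotoxic drug.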 The note with it: HPDE-C7 pancreatic duct cells viability, at 10 µM, stronger effect = higher value.
Take `CCc1nc(N2CCCC2)c(C#N)c2c1CCCC2`: the cytotoxicity was -1.4% (inactive).
For the molecule `COc1ccccc1NCCC(=O)OCC(=O)Nc1ccc(Cl)cn1`, the cytotoxicity was 10.3% (inactive).
As to `Cc1ccccc1-n1c(SC/C(O)=C(\C#N)c2nc3ccccc3[nH]2)nnc1-c1ccncc1`, the cytotoxicity was -17.8% (inactive).
The value for `CC1CCN(C(=O)CSc2nc(N)c3c4c(sc3n2)CN(C)CC4)CC1` was 5.8% (inactive); that for `CCOc1c(OC)cccc1C1CC(=O)Nc2cc(OC)c(OC)cc21` (stereo not given) was 7.3% (inactive).
The value for `O=C(Nc1cnn(Cc2ccc(F)cc2)c1)c1cc2nc(-c3ccco3)cc(C(F)(F)F)n2n1` was 38.9% (inactive).
On to `CC(=O)Nc1nonc1NC(C)=O`, for which the cytotoxicity was -3.4% (inactive).
The figure for `CC(c1ccco1)N(C(=O)CSc1ccc(Br)cc1)c1ccccn1` (stereo not given) is 9.1% (inactive).
`COc1cc(C(=O)NCc2nnc(SCC(=O)N3CCC(C)CC3)o2)cc(OC)c1OC`: the cytotoxicity was -2.5% (inactive).
Consider `Cc1ccc(-c2nnn(CC(=O)N(c3ccccc3)C(C(=O)NC3CCCC3)c3ccco3)n2)o1` (stereo not given), for which the cytotoxicity was -1% (inactive).
Regarding `O=C(NCCCN1CCOCC1)c1c(F)cccc1F`, the cytotoxicity is 18.7% (inactive).
For `C=CCOC(=O)c1[nH]c2c(c1C)C(=O)CC(c1ccco1)C2` (stereo not given), the cytotoxicity was 74.9% (active).
The value for `CCCC(=O)n1nc(-c2ccc(OC)cc2)nc1N` was 11.5% (inactive); that for `COc1ccc(C2=CC(c3ccc(F)cc3)n3nnnc3N2)cc1` (stereo not given) was -4% (inactive).
The value for `Cc1ccc(-c2cc(-c3ccccc3Cl)[nH]n2)c(O)c1` was 67.3% (active); that for `O=C(CSc1nnc(CNC(=O)c2cccs2)o1)NC1CCCCC1` was -2.7% (inactive); that for `O=C(NC1CCCC1)C1CC(=O)N(C2CCCCCCC2)C1` (stereo not given) was -18% (inactive).
The value for `CCN(CC)C(=O)CSc1nnc(-c2cnccn2)n1-c1ccccc1` was -10.7% (inactive); that for `O=C(c1cc(-c2cccs2)on1)N1CCOCC1` was -1.4% (inactive).
For the molecule `COc1ccc(N2CCN(C(=O)CCN3C(=O)c4ccccc4S3(=O)=O)CC2)cc1`, the cytotoxicity is -0.5% (inactive).
The figure for `CCn1ncc(C2=NOC(C(=O)NCc3ccc(Cl)cc3)C2)c1C` (stereo not given) is 65.1% (active).
The figure for `COc1ccc2cc(CN(Cc3ccco3)C(c3nnnn3C3CCCCC3)C(C)C)c(=O)[nH]c2c1` (stereo not given) is -35.5% (inactive); for `COc1cccc(OCc2nnc(SCC(=O)OC3CCCCC3)n2C)c1` it is -7.5% (inactive); for `COC(=O)CN1CCN(C(=O)c2ccc(F)cc2)c2ccccc2C1` it is -14.6% (inactive).
As to `Cc1ccc(Cn2c(=O)c3ccccc3n3c(CCC(=O)O)nnc23)cc1`, the cytotoxicity was 23% (inactive).
The figure for `Oc1ccc(CNc2ccc(F)cc2)c2cccnc12` is 45.3% (inactive); for `CCc1c(C)nc2cc(-c3ccc(OC)c(OC)c3)nn2c1N1CCCC1` it is 8.9% (inactive).
As for `Clc1ccc(Cn2nnc(-c3ccc(CN4CCOCC4)cc3)n2)cc1`, the cytotoxicity was -26.4% (inactive).
The figure for `CCOC(=O)C(C)Sc1nc2ccccc2c(=O)n1CC` (stereo not given) is -15.7% (inactive).
The figure for `CC1=CC(C)(C)N2C(=O)C3(C(C#N)=C(N)Oc4cc(C)oc(=O)c43)c3cccc1c32` (stereo not given) is 1.3% (inactive).
On to `Cc1nc2ccccc2n1-c1ccccc1`, for which the cytotoxicity was -4% (inactive).
As for `CCOC(=O)COc1cccc2c(=O)n(CC(=O)N3CCc4ccccc43)ccc12`, the cytotoxicity was -7.9% (inactive).
On to `C=C(C)COc1ccc(-c2nc(N)nc(C)c2Oc2ccccc2OC)c(O)c1`, for which the cytotoxicity is -1.3% (inactive).
Regarding `COc1ccc(C2CC(c3c(O)cc(C)oc3=O)=NCCS2)c(OC)c1` (stereo not given), the cytotoxicity is 71.1% (active).
The figure for `O=C(Cn1cc2c(n1)CCCC2)NCCc1ccccc1` is -13% (inactive); for `COc1ccc(CCC(=O)NCc2ccco2)cc1` it is -5.5% (inactive).
The figure for `COc1ccc(N(CC(=O)Nc2cc(Cl)ccc2OC)S(=O)(=O)c2c(C)noc2C)cc1` is 73.4% (active); for `COc1ccc(NC2c3ccccc3C(=O)N2Cc2ccco2)cc1OC` (stereo not given) it is 17.8% (inactive).
The value for `CCCOc1c(OC)cccc1C1CC(=O)Nc2cc(OC)c(OC)c(OC)c21` (stereo not given) was 10.7% (inactive); that for `Cc1nnc(NC(=O)c2ccc(S(=O)(=O)N3CCCCCC3)cc2)o1` was 7.5% (inactive).
In the case of `COc1ccc(N(C)S(=O)(=O)c2cccc3cccnc23)c(OC)c1`, the cytotoxicity is 51.4% (active).
Take `COC(=O)C1=C(N)Oc2cc(C)oc(=O)c2C1c1ccncc1` (stereo not given): the cytotoxicity was 0.6% (inactive).
The figure for `CCC(=NCCc1ccccc1)C1=C(O)CCC1=O` is 9.7% (inactive); for `COC(=O)c1ccc2c(c1)N(Cc1nc(-c3cccc(Cl)c3)oc1C)C(=O)C1CCCN21` (stereo not given) it is 40.7% (inactive); for `CCCn1c(C)cc(C(=O)COc2ncnc3sccc23)c1C` it is -1.4% (inactive).
As to `Cc1cccc2cc(CN(CC3CCCO3)C(=O)NC3CCCCC3)c(=O)[nH]c12` (stereo not given), the cytotoxicity is -7.6% (inactive).
Consider `O=C(CSc1nnnn1-c1ccccc1)CSc1nnnn1-c1ccccc1`, for which the cytotoxicity is -2.1% (inactive).
The figure for `Cc1ccc(C2NC(=O)c3ccccc3N2)s1` (stereo not given) is 55.9% (active); for `CC(=O)C(C)Oc1ccc2c3c(c(=O)oc2c1)CCCCC3` (stereo not given) it is -15.5% (inactive).
The value for `CCc1c(O)nc(SCC(=O)Nc2ccc(C)cc2)n(C2CCCCC2)c1=O` was 51.2% (active).
The value for `CC(C)c1nnc(NC(=O)CCC(=O)Nc2ccc(F)cc2)s1` was 6.6% (inactive); that for `CCC(=O)Nc1nc(C)nc(C)c1C(C)=O` was -5.6% (inactive).
Turning to `CCOC(=O)N1CCC(NC(=O)Cn2cc3c(n2)CCC(C)C3)CC1` (stereo not given), the cytotoxicity is 6.2% (inactive).
On to `O=C(NC1=NCCS1)Nc1ccccc1`, for which the cytotoxicity is 1.2% (inactive).
The figure for `O=c1[nH]c(Cc2ccccc2)nc2c1oc1ccccc12` is -7.5% (inactive); for `COc1ccc(/C(O)=C2\C(=O)C(=O)N(c3cc(C)on3)C2c2ccccc2OC)cc1` (stereo not given) it is -1.9% (inactive).
As to `Cc1ccc(N=c2oc3cc(O)ccc3cc2C(N)=O)cc1`, the cytotoxicity is 3.9% (inactive).
For `Cc1cccc(S(=O)(=O)C(C#N)c2nc3ccccc3nc2N2CC(C)OC(C)C2)c1` (stereo not given), the cytotoxicity was 7.1% (inactive).
The figure for `Cc1cc(C(=O)NCCCN2CCN(C3CCCCC3)CC2)n(-c2ccccc2)n1` is 1.4% (inactive); for `Cc1nc2sc(C(c3ccccc3)N3CCC(O)CC3)c(O)n2n1` (stereo not given) it is 7.2% (inactive); for `CCCc1nc(N2CCCC2)c(C#N)c2c1CCCC2` it is 51.6% (active).
On to `CC(=O)c1sc(NC(=O)C=C(C)C)nc1C`, for which the cytotoxicity is 1.3% (inactive).
The value for `O=C(O)c1ccc(COc2ccc(CO)cc2Cl)cc1` was -12.9% (inactive).
The figure for `CCOc1ccc(S(=O)(=O)Nc2cc(Cl)ccc2O)cc1` is 67.2% (active); for `Cc1ccc(-c2noc(CCC(=O)NCCCN3CCN(c4ccc(F)cc4)CC3)n2)cc1` it is -1.5% (inactive); for `O=C(c1ccc(F)cc1)c1ccc(N2CCCC2)cc1` it is -17.7% (inactive).
The value for `Fc1cccc(C2CC(c3cccc(Br)c3)Nc3nnnn32)c1` (stereo not given) was -20.3% (inactive); that for `CCN1C(=O)c2ccccc2S(=O)(=O)c2ccc(C(=O)NCc3cccnc3)cc21` was -0.2% (inactive); that for `CCCOc1ccc(C(=O)NCCC(=O)NCCCC(=O)OCC)cc1` was 1.7% (inactive).
In the case of `O=S(=O)(/C=C/c1ccccc1)n1cnc2ccccc21`, the cytotoxicity was 22.4% (inactive).
The value for `CC(=O)c1sc(NC(=O)c2ccco2)nc1-c1ccccc1` was -1% (inactive); that for `Cc1c(C(=O)Nc2ccc(F)cc2)oc2ccc(S(=O)(=O)N3CCC4(CC3)OCCO4)cc12` was 11.5% (inactive); that for `N#CC1=C(N)NC(SCC(=O)O)=C(C#N)C12CCCC2` was 4.9% (inactive).
With `Cc1ccc(C2CC(=O)NC(SCC(=O)OCc3ccccc3)=C2C#N)o1` (stereo not given), the cytotoxicity was 59.6% (active).
The value for `c1ccc2c(c1)CCN(c1ncnc3nc[nH]c13)C2` was -4.2% (inactive).
For `Cc1ccc2cc(CN(Cc3nnnn3Cc3ccco3)CC3CCCO3)c(=O)[nH]c2c1C` (stereo not given), the cytotoxicity is -0.4% (inactive).
The value for `CCOc1cc(C#N)c(NC(=O)c2ccnn2C)cc1OCC` was 23.5% (inactive).
The value for `CCCCn1c(NC(=O)c2ccc(F)cc2)c(C#N)c2nc3ccccc3nc21` was 73.6% (active); that for `O=C(c1ccc(Br)o1)N1CCN(Cc2ccc3c(c2)OCO3)CC1` was -8.7% (inactive).
For the molecule `Cc1ccc(C2CC(=O)Nc3cc4c(cc32)OCCO4)s1` (stereo not given), the cytotoxicity was -4.6% (inactive).
The value for `CCOC(=O)N1CCN(Cc2nc3c(c(=O)[nH]c(=O)n3C)n2Cc2cc(C)ccc2C)CC1` was -12.2% (inactive); that for `COC(=O)C1(C)NC(c2cccs2)C2C(=O)N(c3ccc(F)cc3)C(=O)C21` (stereo not given) was 3.3% (inactive).
The figure for `Clc1ccc2nc(NC3=NCN(CCN4CCOCC4)CN3)nc(-c3ccccc3)c2c1` is -2.9% (inactive); for `COc1cccc(OC)c1-c1nn2c(-c3ccccc3Cl)nnc2s1` it is 19.8% (inactive).
For the molecule `COc1ccc(N2CCN(C(=O)CSc3ccccc3N)CC2)cc1`, the cytotoxicity was -6.2% (inactive).
The figure for `O=C(CN1CCN(c2ccccn2)CC1)N1c2ccccc2Sc2ccc(C(F)(F)F)cc21` is 22.1% (inactive); for `CCCCCCOC(=O)C(C#N)c1nc2ccccc2nc1N1CCN(CC)CC1` (stereo not given) it is 12.4% (inactive).
The value for `C1CCC(c2nn3c(-c4n[nH]c5c4CCC5)nnc3s2)CC1` was 2.9% (inactive); that for `CN(C(=O)C12CC3CC(CC(C3)C1)C2)C1CCS(=O)(=O)C1` (stereo not given) was -5.1% (inactive).
For the molecule `Cc1cc(-c2nnc3sc(C4CCCCC4)nn23)n[nH]1`, the cytotoxicity is 4.3% (inactive).
The value for `O=C(Nc1ccc2oc(=O)ccc2c1)c1cccnc1` was 3% (inactive); that for `COc1cccc2sc(Nc3nc(-c4ccccn4)cs3)nc12` was 65.7% (active); that for `CSCC[C@@H](Nc1nc(-c2ccccc2)nc2c1oc1ccccc12)C(=O)O` was 7.2% (inactive).
In the case of `Cc1cc(NC(=O)c2cc(-c3ccncc3)nc3c(C)cccc23)no1`, the cytotoxicity is 64.9% (active).
Regarding `Cc1[nH]nc2c1C(C1CC=CCC1)C(C#N)=C(N)O2` (stereo not given), the cytotoxicity is 0.7% (inactive).
The value for `CCN(Cc1ccccc1)Cc1cc(OC)cc(OC)c1` was 8% (inactive); that for `O=C(NCc1ccc2c(c1)OCO2)c1ccc2c(=O)n(C3CCCC3)c(=O)[nH]c2c1` was 2.7% (inactive).
The figure for `O=C(C1Cc2ccccc2O1)N1CCCCC1` (stereo not given) is -12.6% (inactive); for `Cc1c(NC(=O)OCCSc2nc(N(C)C)nc(N(C)C)n2)sc(=S)n1C` it is 59.5% (active).
The figure for `COc1cc(S(=O)(=O)N2CCCCC2)ccc1NC(=O)c1ccc(F)cc1` is -7.1% (inactive).

These data come from PubChem BioAssay AID430 (Sanford-Burnham Center for Chemical Genomics, 2006).
